Results published in PubChem BioAssay AID2279 (Southern Research Specialized Biocontainment Screening …, 2010).
Potency and affinity values are given separately. Activity calls are given as the source filed them. Entries that show only a call come without a potency. No rule for the calls is given here.

Test: HIV-1 Env-mediated cell fusion inhibitors, dose response, CCR5-tropic Env (AID 2279)
Details: CCR5-tropic HIV-1 Env, reporter read-out; series mostly up to 50 µM

| Structure (SMILES) | outcome |
| --- | --- |
| CCS(=O)(=O)C1=NN2C(=N)/C(=C\c3ccc(OCCOc4cccc(OC)c4)c(OC)c3)C(=O)N=C2S1 | inactive |
| CCc1oc2ccccc2c1C(=O)c1cc(Br)c(O)c(Br)c1 | inactive |
| COc1cc(/C=C2/C(=O)NN(c3ccc(Cl)cc3)C2=O)ccc1OC(=O)c1ccco1 | inactive |
| COc1ccc(-c2cc(-c3ccc(Cl)cc3)c(C#N)c(SCC(=O)O)n2)cc1 | inactive |
| CCOc1ccc(C2C(C(=O)Nc3ccccc3)=C(C)N=c3s/c(=C/c4cccc(OCC(=O)O)c4)c(=O)n32)cc1 (stereo unspecified) | inactive |
| COc1cc(/C=N/NC(=O)C(Cc2c[nH]c3ccccc23)NC(=O)OCc2ccccc2)cc([N+](=O)[O-])c1O (stereo unspecified) | inactive |
| O=C(O)CSc1nc(-c2ccc(Cl)cc2)nc2c1oc1ccccc12 | inactive |
| Cc1cccc(S(=O)(=O)Nc2nc3ccccc3nc2Nc2cccc(C(=O)O)c2)c1 | inactive |
| CCCOc1ccc(C(=O)NNC(=S)NC(=O)c2cc(-c3ccccc3)nc3ccccc23)cc1 | inactive |
| Cc1noc(NS(=O)(=O)c2ccc(NC(=O)Nc3ccc(Cl)c(Cl)c3)cc2)c1C | inactive |
| O=C1NN(c2ccc(Cl)c(Cl)c2)C(=O)/C1=C/c1ccc(-c2ccccc2C(=O)O)o1 | inactive |
| CCc1ccc(/C=C2\SC(=S)N(CCCC(=O)Nc3ccccc3C(=O)O)C2=O)cc1 | inactive |
| O=C(NN1C(=O)/C(=C/c2ccc(O)cc2)SC1=S)c1ccccc1O | inactive |
| O=C1NC(=O)/C(=C/c2ccc(-c3cc(C(=O)O)ccc3Cl)o2)S1 | inactive |
| O=C(O)CN1C(=O)/C(=C\c2cc(Br)ccc2OCc2ccccc2Cl)SC1=S | inactive |
| Cc1cc(/C=c2\sc3nc4ccccc4n3c2=O)c(C)n1-c1ccc(C(=O)O)cc1 | inactive |
| O=C(CN1C(=O)S/C(=C\C=C\c2ccccc2)C1=O)Nc1ccccc1C(=O)O | inactive |
| O=C1NC(=Nc2ccccc2Cl)S/C1=C\c1cccc([N+](=O)[O-])c1O | inactive |
| O=C(O)CN1C(=O)/C(=C\c2ccccc2OCc2ccc(Cl)cc2Cl)SC1=S | inactive |
| O=C(O)c1[nH]c2ccccc2c1C(c1cc(Cl)cc([N+](=O)[O-])c1O)c1c(C(=O)O)[nH]c2ccccc12 | inactive |
| CCOc1cc(/C=N/NC(=O)c2ccc(-c3csc(Nc4ccc(C)cc4)n3)cc2)ccc1OCC(=O)O | inactive |

| Structure (SMILES) | outcome |
| --- | --- |
| O=C(O)COc1ccccc1/C=N/NC(=O)CSc1nnc(SCc2cccc3ccccc23)s1 | inactive |
| Cc1c(CCC(=O)O)c(=O)oc2c(C)c3occ(-c4ccc(Br)cc4)c3cc12 | inactive |
| N=C1/C(=C\c2ccc(-c3cccc(C(=O)O)c3)o2)C(=O)N=C2SC=C(c3ccccc3)N12 | inactive |
| O=C(O)c1cc(-c2ccc(/C=N/Nc3ccc(Cl)cc3)o2)ccc1Cl | inactive |
| O=C1NN(c2ccc(Cl)cc2)C(=O)/C1=C\c1ccc(-c2cccc(C(=O)O)c2)o1 | inactive |
| N#Cc1c(-c2ccccc2)nc(SCC(=O)Nc2ccc(OC(F)(F)Cl)cc2)[nH]c1=O | inactive |
| Cc1cn2c(N)c(C=C3C=C(Cl)C(=O)C(Cl)=C3)c(=O)nc2s1 | inactive |
| N#Cc1c(-c2ccccc2)nc(SCc2cccc(C(F)(F)F)c2)[nH]c1=O | inactive |
| O=C1NN(c2ccccc2)C(=O)/C1=C\c1cccc(OC(=O)c2cccs2)c1 | inactive |
| COc1cc(/C=C2/SC(=S)N(Cc3ccccc3)C2=O)ccc1OCC(=O)O | inactive |
| O=C(Nc1cc(C(=O)Nc2ccccc2C(=O)O)cc(C(=O)Nc2ccccc2C(=O)O)c1)c1ccccc1 | inactive |
| O=C(CCN1C(=O)/C(=C/c2ccccc2Cl)SC1=S)Nc1ccccc1C(=O)O | inactive |
| O=C(CCCN1C(=O)/C(=C/c2cccs2)SC1=S)Nc1ccc(O)c(C(=O)O)c1 | inactive |
| Oc1c(Br)cc(Br)c(/C=N/n2c(-c3ccccc3)n[nH]c2=S)c1Br | inactive |
| CS(=O)(=O)C1=NSC2=NC(=O)/C(=C\c3cccn3-c3ccc(Cl)cc3)C(=N)N21 | inactive |
| Cc1cccc(C)c1-n1cccc1/C=C1\SC(=S)N(c2cccc(C(=O)O)c2)C1=O | inactive |
| Nc1c(S(=O)(=O)O)cc(NC(=O)c2ccccc2)c2c1C(=O)c1ccccc1C2=O | inactive |
| Cc1ccc(/C=C2\SC(=S)N(CCCC(=O)Nc3ccccc3C(=O)O)C2=O)cc1 | inactive |
| N#Cc1c(-c2ccccc2)nc(SCc2ccc(Cl)cc2)[nH]c1=O | inactive |
| COc1ccc(NS(=O)(=O)c2ccc3c(c2)[C@H]2C=CC[C@H]2[C@@H](c2ccc(C(=O)O)cc2)N3)cc1 | inactive |
